Screening results from PubChem.
Beta apoptosis: inhibitors of cytokine-induced beta cell apoptosis, primary screen, luminescence. INS-1E cytokine-induced death, ATP luminescence, 48 h; percent of positive-control rescue, neutral wells zero. protection from apoptosis, % (test concentration not listed). 300,000 tested, 0.8% active. AID 435005, 2010;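 active means Every replicate reaches about 75%, or at least half do and their mean reaches it too, limit read from the data; inconclusive means At least half of replicates reach the limit but their mean does not; inactive means Under half of replicates reach the limit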;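 further: 0% = cytokine-treated negative control wells and 100% = positive control rescue; higher means more ATP so stronger rescue from cytokine killing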
PP1 counter: PP1-alpha phosphatase inhibitors, primary screen, counter-screen for PP5 inhibitor project, biochemical, fluorescence, OMFP substrate, single point; inhibition, % at 6.7 µM; 320,000 tested, 0.9% active; AID 2235, 2010; Serine/threonine-protein phosphatase PP1-alpha catalytic subunit (Homo sapiens), P62136; purified PP1alpha;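 active means inhibition above the mean inhibition of all tested compounds plus 3 SD, computed separately for each screening campaign, cut at about 15% in these data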
CSC inhib: cancer stem cell viability inhibitors, primary screen, luminescence; cancer stem cell-like cells viability; inhibition, % at 7.5 µM; 300,000 tested, 1.1% active; AID 2717, 2010; in the data active means inhibition above about 75%; inconclusive means no clear call, values can overlap the other calls; tested in HMLE shEcad cells
SKKanGAS inh: S. pyogenes SKKanGAS growth inhibitors in kanamycin, primary screen, streptokinase expression inhibitor project, SKKanGAS strain, BacTiter-Glo luminescence | 300,000 tested, 1.3% active | inhibition, % at 7.5 µM | 6 h | AID 1662, 2009;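 active means mean replicate score, as percent of positive control median, at least 50; inconclusive means mean below 50 but one replicate at or above 50; inactive means mean and every replicate below 50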;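 further: strain carries kanamycin resistance gene driven by streptokinase promoter and grows in 40 µg/ml kanamycin; loss of luminescence reflects streptokinase promoter inhibition or plain growth inhibition; 0% = median of DMSO wells and 100% = positive control at its reference dose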
PP5 inh: PP5 phosphatase inhibitors, primary screen, biochemical, fluorescence. Serine/threonine-protein phosphatase 5 (Homo sapiens), P53041. purified PP5c, OMFP substrate fluorescence. inhibition, % at 6.7 µM. 320,000 tested, 0.18% active;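 active means inhibition above the campaign's mean inhibition across all tested compounds plus 3 SD, cut at about 9.5% in these data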;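 further: 0% = DMSO only and 100% = 100 µM cantharidin control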
Target sequence (P53041 whole entry, looked up): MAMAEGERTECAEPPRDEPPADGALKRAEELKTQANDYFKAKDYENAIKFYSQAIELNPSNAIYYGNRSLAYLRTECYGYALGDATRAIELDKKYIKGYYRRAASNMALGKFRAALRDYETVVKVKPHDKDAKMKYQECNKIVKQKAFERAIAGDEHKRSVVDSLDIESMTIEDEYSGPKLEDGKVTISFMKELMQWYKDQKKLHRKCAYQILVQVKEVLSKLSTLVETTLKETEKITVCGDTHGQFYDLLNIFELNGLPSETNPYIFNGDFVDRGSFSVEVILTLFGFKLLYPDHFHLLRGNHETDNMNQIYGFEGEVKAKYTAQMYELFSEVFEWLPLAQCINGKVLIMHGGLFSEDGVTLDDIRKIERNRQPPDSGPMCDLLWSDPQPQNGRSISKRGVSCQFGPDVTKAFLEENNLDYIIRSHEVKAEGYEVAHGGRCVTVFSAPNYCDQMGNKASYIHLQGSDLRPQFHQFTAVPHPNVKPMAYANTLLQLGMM
Numbers without * were called inactive; ? = inconclusive; nt = no result shown. Hits are enriched below; roughly 3.1% of the tested compounds scored in any of these assays.

SMILES	Beta apoptosis	PP1 counter	CSC inhib	SKKanGAS inh	PP5 inh
CC(C)(O)C#Cc1ccc(CN2CCN(CCc3ccccc3)C(CCO)C2)s1 (stereo not given)	-13	-4	3	0	0
CO[C@H]1C=CO[C@@]2(C)Oc3c(C)c(O)c4c(O)c(c5c(nc6cc(C)ccn65)c4c3C2=O)NC(=O)C(C)=CC=C[C@H](C)[C@H](O)[C@@H](C)[C@@H](O)[C@@H](C)[C@H](OC(C)=O)[C@@H]1C	nt	nt	nt	105*	nt
Cc1cc(C)cc(NC(=O)C(OC(=O)c2ccc(NC(=O)CC#N)cc2)c2ccccc2)c1 (stereo not given)	6	14	nt	57*	3
COc1ccccc1NC(=S)NC(=O)c1ccc(-c2ccc(Cl)cc2)o1	1	2	-6	-13	4
O=C1OC(C(=O)NCc2ccccc2)Cc2ccccc21 (stereo not given)	-2	-3	-10	3	1
Cc1cccc2c1NC(=O)/C2=C\C(=O)c1cccs1	6	4	83*	-3	0
CNC(=O)c1c(NC(=O)c2ccc(N3C(=O)CCC3=O)cc2)sc2c1CCC(C)C2 (stereo not given)	0	4	-5	61*	6
CC(C)(C)c1ccc(NC(=O)C(=O)C2C(=O)Nc3ccccc32)cc1 (stereo not given)	9	0	10	43	1
Cc1ccc(NC(=S)NNC(=O)c2ccccc2O)c(C)c1	18	-2	-11	-3	1
Cc1cn2c(nc(=O)c3cccnc32)s1	-1	4	12	2	-8
O=C(Nc1nc2ccccc2[nH]1)c1cccc([N+](=O)[O-])c1	13	0	-2	9	3
Cc1cnc(NC(=O)CSc2nc3ccccc3s2)s1	-5	1	-15	-9	3
COc1ccc(N(C)C(=O)Cc2c(C(=O)O)n(C)c3ccccc23)c(OC)c1	0	2	-18	-2	0
Nc1c(C(=O)Nc2ccc(S(=O)(=O)N3CCCC3)cc2)sc2nc3ccc(OC(F)(F)F)cc3cc12	98*	3	32	18	1
CC1(C)Cc2ccccc2C(CSc2ccccc2C(=O)O)=N1	-3	0	76*	2	6
Cc1cccc(Nc2nc(N)c([N+](=O)[O-])c(N3CC(C)OC(C)C3)n2)c1 (stereo not given)	12	1	7	-5	0
CN(C(=O)c1ccccc1)C1c2c(ccc3ccccc23)OCC1CO (stereo not given)	-3	3	-3	1	4
CCOc1ccccc1NC(=O)C(OC(=O)c1cnccn1)c1ccccc1 (stereo not given)	6	1	-9	-2	0
CCn1cc(C(=O)NCCCN2CCCC(C)C2)c(=O)c2cc(S(=O)(=O)N(C)C3CCCCC3)ccc21 (stereo not given)	-2	1	1	-1	1
O=c1c(O)c(-c2ccc(O)cc2)oc2cc(O)cc(O)c12	nt	-6	-13	3	-1
Oc1ccc(/C=N/Nc2nc(N3CCCCCC3)nc(N3CCCCCC3)n2)c(O)c1	2	0	nt	112*	5
CC(=O)Nc1ccc(C(=O)OCC(=O)NCc2cccs2)cc1	2	-3	7	nt	0
CCN(CC)c1ccc(/C=N/NC(=O)c2ccco2)c(O)c1	93*	-4	113*	nt	2
O=C1c2ccccc2C(=O)c2[nH]c(=O)[nH]c21	nt	3	nt	62*	0
COc1ccc2nc(C)cc(SCC(=O)N/N=C/c3ccc(O)cc3O)c2c1	77*	-1	104*	2	-1
SMILES	Beta apoptosis	PP1 counter	CSC inhib	SKKanGAS inh	PP5 inh
CCCC(CCC)=NNc1ccc(S(=O)(=O)Nc2ccccc2OC)cc1[N+](=O)[O-]	11	-1	18	15	-1
Cc1cc(C)n(-c2nc(NCCN(C)C)c3c4c(sc3n2)CCCC4)n1	112*	-3	53	16	1
COc1ccc(NC(=O)NNC(=O)COc2ccc([N+](=O)[O-])c(C)c2)cc1OC	0	6	-16	1	0
COc1ccccc1C(=O)Nc1ccc(-c2nnn(CC(=O)NCc3ccco3)n2)cc1	1	16*	-2	5	-1
Cc1onc(-c2c(F)cccc2Cl)c1C(=O)NCc1ccc2c(c1)OCO2	-2	-1	-9	59*	0
C/C(N)=C(/C#N)C(=O)COC(=O)c1cc(-c2cccc3ccccc23)nc2ccccc12	5	1	-11	62*	-2
CCOc1ccc(NC(=O)CSc2nnc(C)n2CC)cc1	-6	-3	-17	-1	1
O=C(NCCNC(=O)c1ccco1)c1ccc(Cl)c(Cl)c1	-2	-2	nt	0	1
COc1ccc(NC(=S)NC(NC(=O)c2cccc(C)c2)C(Cl)(Cl)Cl)c([N+](=O)[O-])c1 (stereo not given)	10	2	20	nt	2
Cc1ccc(OCC(=O)NNC(=O)Nc2ccc(Cl)cc2)c(Br)c1	-6	2	9	-9	2
O=[N+]([O-])c1cccc(/C=N/Nc2nc(N3CCCCC3)nc(N3CCCCC3)n2)c1	2	0	-11	52*	0
O=C(/C=C/c1ccc(NC(=O)c2ccccc2-c2ccccc2C(=O)O)cc1)c1ccccc1	-3	17*	14	0	0
c1ccc(-c2nc(NCC3CCCO3)c3ccccc3n2)nc1 (stereo not given)	115*	-1	-6	14	2
CCCC1(c2ccccc2)NC(=O)N(CC(=O)Nc2cc(C)ccc2OC)C1=O (stereo not given)	93*	-3	-19	0	1
Cc1ccc(NC(=O)CN2C(=O)NC(Cc3c[nH]c4ccccc34)C2=O)cc1 (stereo not given)	-2	-2	4	nt	1
c1ccc(-c2nc(N3CCN(c4ccccc4)CC3)nc(-n3ccnc3)n2)cc1	nt	5	37	60*	0
COC(=O)c1ccc(NC(=O)Nc2ccc([N+](=O)[O-])cc2)cc1	13	3	12	51*	0
O=C(C1=C[C@@H]2[C@H]3C(=O)N(c4cccc(Cl)c4)C(=O)[C@H]3[C@@H](C(=O)c3ccc(Cl)cc3)N2C=C1)c1ccccc1	-11	6	-2	15	2
CCn1c(N2CCN(S(=O)(=O)c3ccc(Cl)cc3)CC2)nc2ccccc21	15	2	6	-1	4
Fc1ccccc1CNc1cc(Cl)cc(Cl)c1	2	3	7	73*	1
CC1Cc2cc(/C=C3/SC(=S)NC3=O)ccc2O1 (stereo not given)	8	7	57	12	0
CCC1C(=NO)C(CC)C(c2ccccc2)NC1c1ccccc1 (stereo not given)	25	-1	64	58*	2
c1ccc2c(NCCCN3CCOCC3)c3ccccc3nc2c1	104*	4	51	nt	-1
CCOC(=O)Nc1ccc(OCc2nnc3c4ccccc4c(C)nn23)cc1	3	-2	-5	94*	1
NC(=O)CC(NC(=O)Cc1cccc2ccccc12)c1ccc(NC2CCCCCCC2)c([N+](=O)[O-])c1 (stereo not given)	-2	13	?	20	-1
